A549 tox: A549 cytotoxicity, counter-screen for Nrf2 inhibitors; A549 ARE-Fluc cells, CellTiter-Fluor viability, 18-24 h; Potency, µM (titrated, usually from 46 µM), most hits filed as inhibitors; AID 504648; 390,000 tested, 0.16% active
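Cytotoxicity counterscreen: CellTiter-Fluor fluorescence was measured in A549 ARE_Fluc cells after 18-24 h of compound exposure in a concentration series. The subsequent BugLite luminescent read reports ARE-luciferase activity.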
S2 tox: cell viability loss in ATXN counter-screen; S2 cells (HEK-293 line with an ATXN2-luciferase reporter) viability, CellTiter-Fluor protease fluorescence, 24 h; Potency, µM (top dose mostly 56.7 µM), actives largely listed as cytotoxic; 400,000 tested, 0.49% active; AID 651635; note: nearly all actives have a fitted effect of over 40% in size
Nrf2 activator: activates Nrf2 signaling; AREc32 ARE-luciferase reporter (MCF7-derived line), luminescence, 24 h; Potency, µM (series often up to 46.1 µM), most hits filed as activators; 410,000 tested, 0.31% active; note: nearly all actives have a fitted effect of over 65% in size
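AREc32_Fluc, 1000 cells/well, OPTI-MEM + 5% FBS, o/n 37 deg C 5% CO2; 23 nL cpd by pin tool, 24 hr; Steady-Glo 30 min RT, luminescence.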
Nrf2 inh: inhibitors of Nrf2 signaling; AID 504444; 360,000 tested, 2.1% active; Potency, µM (top dose mostly 46 µM), most hits filed as inhibitors; A549 ARE-Fluc reporter, luciferase luminescence, 18-24 h; note: nearly all actives have a fitted effect of over 60% in size
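Concentration-response testing used A549 ARE_Fluc cells at 5000 cells/well. Following an 18-24 h compound incubation, viability was read by fluorescence (Ex 405/Em 525) and luciferase output by luminescence.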
ATXN2 expr inh: inhibitors of ATXN2 expression | HEK-293 ATXN2-luciferase reporter, luminescence, 24 h | 360,000 tested, 0.72% active | Potency, µM (top dose mostly 57 µM), usual class: inhibitors | AID 1745845; note: nearly all actives have a fitted effect of over 55% in size
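ATXN2-luciferase reporter cells (luciferase flanked by upstream and downstream ATXN2 gene portions) were treated 24 h at 37 °C with compounds at up to 57 uM. SteadyGlo luminescence gave expression; GF-AFC fluorescence gave viability.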
Each line names hits and unclear results; the compound was inactive in the other large screens. Only some compounds are listed: those with a hit (about 2.9% of all), similar ones and a draw of the others. Calls come from the whole dose curve; as a rule, active = well fitted curve in the direction sought with a large enough effect; inconclusive = small, poorly fitted or top-dose-only effect, or another doubt; inactive = no such curve, though single readings can be large; an effect the other way counts as inactive or inconclusive.

NC(=O)c1cccc(-c2cc(Nc3ccc(OC(F)(F)F)cc3)ncn2)c1	S2 tox inconclusive, Nrf2 inh inconclusive, ATXN2 expr inh inconclusive
NS(=O)(=O)c1ccc(N=Nc2c[nH]c(=O)c(O)c2)cc1	A549 tox 23µM, S2 tox 18µM
CCOC(=O)C1CCCN(Cc2nc(N)nc(Nc3ccc(OC)cc3)n2)C1 (stereo unspecified)	Nrf2 inh inconclusive
CC(=O)Nc1ccc(NC(=O)CSc2ccc(-c3cccnc3)nn2)cc1	S2 tox inconclusive
Cc1onc(-c2ccccc2)c1C(=O)Nc1ncc([N+](=O)[O-])s1	A549 tox inconclusive, S2 tox inconclusive, Nrf2 inh 10.3µM, ATXN2 expr inh inconclusive
CC(C(=O)Nc1ccccc1Cl)N(c1ccccc1)S(C)(=O)=O (stereo unspecified)	none
Cc1cccc(-c2nc(CSCC(=O)N3CCN(c4ccccc4)CC3)c(C)o2)c1	Nrf2 inh 23µM (no result: S2 tox, ATXN2 expr inh)
Cc1ncoc1C(=O)NC1CCCc2c1cnn2-c1cc(F)cc(F)c1 (stereo unspecified)	S2 tox inconclusive (no result: A549 tox, Nrf2 inh, ATXN2 expr inh)
CN(c1ccccc1)c1nc(N2CCCC2)nc(-n2ccnc2)n1	none
CC(Oc1ccccc1)C(=O)Nc1ccc(S(=O)(=O)Nc2nccs2)cc1 (stereo unspecified)	none
CC(C)(C)c1ccc(C2Sc3ccccc3NC3=C2C(=O)c2ccccc23)cc1 (stereo unspecified)	A549 tox inconclusive, Nrf2 inh 18.4µM, ATXN2 expr inh inconclusive (no result: S2 tox)
Cc1csc(-c2nnc(Nc3ccc(Oc4ncccc4-c4ccnc(N)n4)cc3)c3ccccc23)c1	ATXN2 expr inh 12µM (no result: A549 tox, S2 tox, Nrf2 activator, Nrf2 inh)
O=C(c1ccc(Cl)nc1)N1CCN(S(=O)(=O)c2ccc(Cl)cc2)CC1	none (no result: ATXN2 expr inh)
CCOC(=O)c1nn(-c2ccc(C)c(Cl)c2)c(=O)c(C#N)c1C	none
Cn1c(COc2ccccc2)nnc1SCc1nc2ccccc2[nH]1	Nrf2 inh inconclusive
O=C(CSc1nc2ccccc2c(=O)[nH]1)N1CCN(S(=O)(=O)c2ccccc2)CC1	none
CN1CCN(c2ccc(NC(=O)c3ccc(C(F)(F)F)cc3)cn2)CC1	Nrf2 inh inconclusive
O=C(N/N=C/c1ccc2c(c1)OCO2)c1ccc(NS(=O)(=O)c2cccs2)cc1	none
COc1ccc(CCN(C)C(=O)c2cc(S(=O)(=O)N3CCCCC3)ccc2Cl)cc1OC	Nrf2 inh 16µM
O=C(Nc1ccccc1C(=O)NCCc1ccccc1)c1ccco1	Nrf2 activator 2.8µM (no result: Nrf2 inh)
O=c1cc(-c2ccccc2Cl)oc2c(NS(=O)(=O)c3cc(Cl)cc(Cl)c3O)ccc(O)c12	S2 tox 31.6µM, Nrf2 inh inconclusive, ATXN2 expr inh inconclusive
C=CC(=O)Nc1cccc(Nc2nc(N[C@H]3CC[C@H](N(C)C)CC3)nc3c2ncn3C(C)C)c1	A549 tox 2.59µM, S2 tox 2µM, Nrf2 inh 0.581µM, ATXN2 expr inh 1µM
C[n+]1c2cc(N)ccc2cc2ccc(N)cc21 (tested in a mixture with another compound)	ATXN2 expr inh 3.16µM (no result: A549 tox, S2 tox, Nrf2 activator, Nrf2 inh)
O=C(NCCO)c1cccc(Nc2nc(-c3ccccc3)c3cc(Cl)ccc3n2)c1	Nrf2 inh 14.6µM
O=[N+]([O-])c1ccc2c(c1)C(N1CCN(CCO)CC1)Cc1ccc(F)cc1S2 (stereo unspecified)	S2 tox inconclusive (no result: A549 tox, Nrf2 inh)
CC1(C)COC(c2cc([N+](=O)[O-])ccc2Cl)=N1	none (no result: Nrf2 inh)
CC(CC(=O)Nc1cccc(S(=O)(=O)N2CCCCC2)c1)c1ccccc1 (stereo unspecified)	A549 tox inconclusive, Nrf2 inh 13µM
Cc1cc(Nc2nc(N[C@@H](C)c3ccc(F)cc3)c(C#N)cc2F)n[nH]1	ATXN2 expr inh 24.3µM (no result: A549 tox, S2 tox, Nrf2 activator, Nrf2 inh)
O=C(Nc1ccn(Cc2ccccc2F)n1)c1ccc(COc2cccc(Br)c2)cc1	Nrf2 inh inconclusive
O=C(c1cc([N+](=O)[O-])ccc1Cl)N1CCN(c2ccc([N+](=O)[O-])cc2)CC1	A549 tox inconclusive, Nrf2 inh 20.6µM
Cc1ccc(C(=O)N2CCN(c3ccccc3)CC2)cc1NC(=O)c1ccco1	none
Cc1c(C(=O)N2CCc3ccccc3C2)oc2ccc(S(=O)(=O)N3CCCCCC3)cc12	Nrf2 inh 15µM
Cc1cccc(C)c1-n1c(SCC(=O)N2CC(=O)Nc3ccccc32)nc2ccccc2c1=O	S2 tox inconclusive, Nrf2 inh 23.1µM
O=C(OCc1cc(=O)n2ccsc2n1)c1ccccc1NCCO	Nrf2 inh inconclusive
COc1ccccc1CNC(=O)COC(=O)c1ccncc1	none
CN(C)c1ccc(C=c2c3cc(O)ccc3n3c2cc(-c2ccccc2)[n+]3C)cc1	A549 tox inconclusive, Nrf2 inh 18µM
CCC1CCCCN1C(=O)c1cc(COc2ccc(-n3cncn3)cc2)on1 (stereo unspecified)	Nrf2 inh inconclusive
Cc1ccc(NC(=S)NNc2ncc(C(F)(F)F)cc2Cl)cc1	Nrf2 inh 23.1µM, ATXN2 expr inh 16.8µM
CCNc1c(C(=O)O)ccc2c1C(=O)c1ccccc1C2=O	Nrf2 inh inconclusive
O=C(NC1CCN(S(=O)(=O)c2ccc(F)cc2)CC1)c1ccco1	none
S=C(NCc1ccco1)N/N=C/c1cccnc1	none (no result: ATXN2 expr inh)
COc1cc(/C=N/NC(=O)c2cccc(NC(=O)c3ccccc3C)c2)ccc1O	none
CCn1c2ccccc2c2cc(NC(=O)COC(=O)c3cc(OC)c(OC)cc3OC)ccc21	S2 tox inconclusive, Nrf2 inh 16µM, ATXN2 expr inh inconclusive
CCC(C)(C)NC(=O)C(c1ccc(OC)cc1)N(C(=O)CCC(=O)Nc1cc(C)on1)c1cccc(OC)c1 (stereo unspecified)	none
Cc1ccc(Oc2c(C(N)=O)cc([N+](=O)[O-])cc2[N+](=O)[O-])cc1	A549 tox 4.11µM, S2 tox inconclusive, Nrf2 inh 5.8µM, ATXN2 expr inh inconclusive
Cc1ccc(-c2[nH]ncc2/C=N/n2c(COc3ccccc3C)nc3ccccc3c2=O)cc1	A549 tox inconclusive, Nrf2 inh inconclusive, ATXN2 expr inh 28.2µM (no result: S2 tox)
Cc1cc2c(=O)[nH]c(Cc3ccccc3)nc2s1	none
Nc1ncnc2c1ncn2[C@@H]1O[C@H](C(=O)N(CCC2=CCCCC2)CC2CC2)[C@@H](O)[C@H]1O	none (no result: A549 tox, Nrf2 inh)
CC(C)(OC1OC(CO)C(O)C(O)C1O)[C@H]1Oc2ccc3ccc(=O)oc3c2[C@H]1O (stereo partly specified)	none
CCc1cnn2c(NCc3ccc[n+]([O-])c3)cc(N3CCCC[C@@H]3CCO)nc12	ATXN2 expr inh 0.014µM (no result: A549 tox, S2 tox, Nrf2 activator, Nrf2 inh)
Cc1ccc(Cl)cc1-n1ncc2c(N3CCN(Cc4ccccc4)CC3)ncnc21	A549 tox inconclusive, S2 tox 18µM, ATXN2 expr inh 16µM (no result: Nrf2 inh)
S=C(Nc1ccccc1)Nc1ccc(OCc2ccc(Cl)cc2Cl)cc1	Nrf2 inh 18µM, ATXN2 expr inh 1µM
O=C(Nc1ccccc1F)c1nc(S(=O)(=O)Cc2ccccc2F)ncc1Cl	A549 tox inconclusive, S2 tox 18µM, Nrf2 inh inconclusive, ATXN2 expr inh inconclusive
O=C(O)c1ccccc1C(=O)Nc1ccc(Oc2ccccc2)cc1	none
NS(=O)(=O)c1ccc(N2N=C(c3ccccc3)CC2c2ccccc2Cl)cc1 (stereo unspecified)	A549 tox inconclusive, Nrf2 inh 20.6µM, ATXN2 expr inh inconclusive
Cc1ccc(NC(=O)Cn2ncc3c4ccccc4n(Cc4ccccc4)c3c2=O)cc1Cl	S2 tox inconclusive
COc1ccc(Cl)cc1NC(=O)c1ncn(-c2ccccc2)n1	Nrf2 activator 8.91µM, Nrf2 inh inconclusive
COCCCn1c2nc3ccccc3nc2c2c(=O)n(-c3ccccc3OC)cnc21	none (no result: Nrf2 inh)

Screening data deposited in PubChem by National Center for Advancing Translational Sciences (NCATS).
